Records with an inconclusive call do not appear. Activity calls are given as the source filed them. Calls follow the shape of the dose curve; as a rule, active = well fitted inhibition curve with a large enough effect; inconclusive = small, poorly fitted or top-dose-only effect; inactive = flat fitted curve, though single readings scatter.

What all share (test): qHTS profiling for inhibitors of Plasmodium falciparum proliferation (AID 504749); also: nearly all actives have a fitted effect of over 60% in size
Background: In qHTS, concentration-response curves come from the screen itself.

In one assay the test system is CP191. The conditions noted are these: P. falciparum in erythrocytes, SYBR Green DNA, 72 h; series mostly up to 28.7 µM. In outline:
(§1)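 SYBR Green fluorescence (ex 485 nm, em 535 nm) reports parasite DNA after 72 h compound exposure of infected red cells at 0.3% parasitemia, 2.5% hematocrit; signal normalized to 0.29 uM artemisinin and vehicle wells.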

A further assay has as its system CP192. The following applies: P. falciparum in erythrocytes, SYBR Green DNA, 72 h; series mostly up to 28.7 µM. In outline:
as §1

A further assay has as its system CP194. The conditions noted are these: P. falciparum in erythrocytes, SYBR Green DNA, 72 h; series mostly up to 28.7 µM. An outline of the steps:
as §1

A further assay deals with CP201. The conditions noted are these: P. falciparum in erythrocytes, SYBR Green DNA, 72 h; series mostly up to 28.7 µM. In outline:
as §1

The next assay has as its system CP203. The following applies: P. falciparum in erythrocytes, SYBR Green DNA, 72 h; series mostly up to 28.7 µM. An outline of the steps: as §1
The next assay relates to CP211. The conditions noted are these: P. falciparum in erythrocytes, SYBR Green DNA, 72 h; series mostly up to 28.7 µM. An outline of the steps: as §1
A further assay concerns CP217. The following applies: P. falciparum in erythrocytes, SYBR Green DNA, 72 h; series mostly up to 28.7 µM. In outline:
as §1

The test system of another assay is CP238. The conditions noted are these: P. falciparum in erythrocytes, SYBR Green DNA, 72 h; series mostly up to 28.7 µM. An outline of the steps: as §1
For the next assay, the system named is CP247. The conditions noted are these: P. falciparum in erythrocytes, SYBR Green DNA, 72 h; series mostly up to 28.7 µM. In outline:
as §1

In a further assay the test system is CP250. The following applies: P. falciparum in erythrocytes, SYBR Green DNA, 72 h; series mostly up to 28.7 µM. An outline of the steps: as §1
The subject of a further assay is CP252. The conditions noted are these: P. falciparum in erythrocytes, SYBR Green DNA, 72 h; series mostly up to 28.7 µM. In outline: as §1
Another assay deals with CP260. The following applies: P. falciparum in erythrocytes, SYBR Green DNA, 72 h; series mostly up to 28.7 µM. An outline of the steps:
as §1

The next assay relates to CP262. The conditions noted are these: P. falciparum in erythrocytes, SYBR Green DNA, 72 h; series mostly up to 28.7 µM. An outline of the steps:
as §1

Another assay deals with CP265. The conditions noted are these: P. falciparum in erythrocytes, SYBR Green DNA, 72 h; series mostly up to 28.7 µM. In outline: as §1
The subject of another assay is CP266. The following applies: P. falciparum in erythrocytes, SYBR Green DNA, 72 h; series mostly up to 28.7 µM. In outline:
as §1

For the next assay, the system named is CP268. The following applies: P. falciparum in erythrocytes, SYBR Green DNA, 72 h; series mostly up to 28.7 µM. In outline:
as §1

The subject of another assay is CP269. The following applies: P. falciparum in erythrocytes, SYBR Green DNA, 72 h; series mostly up to 28.7 µM. In outline:
as §1

A further assay has as its system CP215. The following applies: P. falciparum in erythrocytes, SYBR Green DNA, 72 h. In outline:
as §1

A further assay has as its system CP237. The following applies: P. falciparum in erythrocytes, SYBR Green DNA, 72 h. An outline of the steps: as §1
For a further assay, the system named is CP256. The conditions noted are these: P. falciparum in erythrocytes, SYBR Green DNA, 72 h. An outline of the steps: as §1
Potency is read from the fitted curve at half-maximal effect.

Turning to `CCCOc1ccc2nc(NC(=O)OC)sc2c1`, the Potency entry in the assay with CP191, in the assay with CP192, in the assay on CP194, in the assay on CP201, with CP203 and with CP211 was “inactive” each time. Besides, the Potency entry with CP217, in the assay with CP238, in the assay with CP247, in the assay on CP250, in the assay with CP252 and with CP260 was “inactive” in each case. In addition, the Potency result with CP265, with CP266, in the assay on CP268 and in the assay on CP269 was “inactive” in each case. Also, in the assay on CP262, the compound was called inactive.

`C=CCNC1=C2C[C@@H](C)C[C@H](OC)[C@H](O)[C@@H](C)/C=C(\C)[C@H](OC(N)=O)[C@@H](OC)/C=C\C=C(/C)C(=O)NC(=CC1=O)C2=O`: the Potency in the assay on CP191 was 2000 nM (active); in the assay on CP192 it was 4260 nM (active); with CP194 it was 4260 nM (active); with CP201, 6750 nM (active); in the assay on CP203, 3790 nM (active); with CP211, 3790 nM (active). The Potency in the assay with CP215 is 4780 nM (active); with CP217, 2000 nM (active); with CP237, 1260 nM (active); in the assay with CP238, 1580 nM (active); in the assay on CP247 it was 2240 nM (active); with CP250, 2240 nM (active). Besides, the Potency was 1780 nM (active) with CP252; 2240 nM (active) with CP256; 2240 nM (active) with CP260; 2000 nM (active) in the assay on CP265; 10700 nM (active) in the assay with CP266; 5360 nM (active) in the assay with CP268. In addition, the Potency with CP269 is 1690 nM (active).

Turning to `COC1C(OC(=O)/C=C/C=C/C=C/C=C/C(=O)O)CCC2(CO2)C1C1(C)OC1CC=C(C)C` (centres undefined), the Potency with CP191 is 50.1 nM (active); in the assay on CP194, 536 nM (active); in the assay with CP201, 7570 nM (active); with CP203, 2690 nM (active); with CP211, 37.9 nM (active); with CP215, 6010 nM (active). Further, the values for the Potency with CP256 and in the assay on CP268 were 70.8 nM (active) and 3380 nM (active), respectively.

For the origin of these results see PubChem BioAssay (NCATS).
